# Experimental data from PubChem BioAssay (NCI).
# This is part of a sample that, as a whole, favours compounds with a hit. Of some 83,000 tested, about 20% had one in any assay.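 Compound tested at a single concentration for 48 hours in 96-well plates; a percent growth value below 10 was scored as active.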 A number with no mark means an inactive call. Calls of active or inactive are those of the source.
# How the values were obtained:
# Test in all cases: NCI-60 one-dose screen, 48 h (100 = growth as untreated, 0 = no growth, -100 = all killed)
# Settings in all cases: 10 µM unless noted
# RPMI-8226 leukemia = tested on: RPMI-8226 leukemia
# OVCAR-5 ovarian = tested on: OVCAR-5 ovarian
# OVCAR-4 ovarian = tested on: OVCAR-4 ovarian
# SK-OV-3 ovarian = tested on: SK-OV-3 ovarian
# IGROV1 ovarian = tested on: IGROV1 ovarian
# OVCAR-3 ovarian = tested on: OVCAR-3 ovarian
# HS 578T breast = tested on: HS 578T breast
# NCI/ADR-RES ovarian = tested on: NCI/ADR-RES ovarian
# T-47D breast = tested on: T-47D breast
# MDA-MB-435 melanoma = tested on: MDA-MB-435 melanoma
# SW-620 colon = tested on: SW-620 colon
# MCF7 breast = tested on: MCF7 breast
# HCT-116 colon = tested on: HCT-116 colon
# HCC-2998 colon = tested on: HCC-2998 colon
# KM12 colon = tested on: KM12 colon
# BT-549 breast = tested on: BT-549 breast
# OVCAR-8 ovarian = tested on: OVCAR-8 ovarian
Structure (SMILES),growth (RPMI-8226 leukemia),growth (OVCAR-5 ovarian) [%],growth (OVCAR-4 ovarian) [%],growth (SK-OV-3 ovarian) [%],growth (IGROV1 ovarian),growth (OVCAR-3 ovarian),growth (HS 578T breast) [%],growth (NCI/ADR-RES ovarian),growth (T-47D breast) [%],growth (MDA-MB-435 melanoma),growth (SW-620 colon),growth (MCF7 breast),growth (HCT-116 colon),growth (HCC-2998 colon),growth (KM12 colon),growth (BT-549 breast) [%],growth (OVCAR-8 ovarian) [%]
Cc1cccc2nc3c(n12)C(=O)C(=O)c1ccccc1-3,44.9%,104,83.1,79.5,44.7%,54%,75.2,50.3%,62.5,-86% (active),79.4%,47.9%,38.7%,115%,90.6%,,
COC(=O)c1oc2c(C(=O)/C=C/c3ccc(OC)cc3)c(OCCCN3CCCCC3)ccc2c1C,-65.7% (active),23.3,14.1,28.5,9.13% (active),26.5%,12.6,0.873% (active),38.5,6.56% (active),-17.9% (active),6.82% (active),1.36% (active),-45% (active),-11.5% (active),22.9,
COc1ccc(Nc2cc(NC(=O)CNc3cc(OC)c(Cl)c(OC)c3Cl)ncn2)cc1,62.5%,88.1,80.1,79.8,74.2%,81.6%,83.4,84.8%,47.1,74%,96.3%,71.7%,69.9%,95.5%,81.5%,83.2,
Nc1c(C(=O)Nc2cccc3ccccc23)sc2nc3c(cc12)CCCCCC3,30.4%,49.3,59,25.7,44.8%,-36.8% (active),28.6,20.6%,36.5,-39.3% (active),22.4%,20.6%,7.05% (active),43.3%,21.9%,32,
COc1cccc(NC(=O)Nc2ccc(Oc3ncnc4[nH]c(C)c(C)c34)cc2)c1,72.4%,129,99.2,107,52%,103%,84.8,,95.2,100%,81.7%,40.9%,81.6%,103%,52.2%,99.6,
CC(=O)OC[C@]12CC[C@@H](c3cn(Cc4ccc(Cn5cc([C@@H]6CC[C@]7(COC(C)=O)CC[C@]8(C)[C@H](CC[C@@H]9[C@@]%10(C)CC[C@H](OC(C)=O)C(C)(C)[C@@H]%10CC[C@]98C)[C@@H]67)nn5)cc4)nn3)[C@@H]1[C@H]1CC[C@@H]3[C@@]4(C)CC[C@H](OC(C)=O)C(C)(C)[C@@H]4CC[C@@]3(C)[C@]1(C)CC2,108%,102,109,100,105%,97.4%,97.2,102%,87.1,105%,106%,92.1%,109%,104%,106%,91.4,
O=C1NC(c2ccc(F)cc2)N=C2C(c3ccccc3)=NOC12 (centres undefined),107%,108,105,106,108%,109%,106,112%,104,106%,106%,101%,103%,101%,98.8%,106,
CN1CCN(C(=O)[C@@]2(C)CC[C@]3(C)CC[C@]4(C)C(=CC[C@@H]5[C@@]6(C)CC[C@H](OC(=O)c7cccnc7)C(C)(C)[C@@H]6CC[C@]54C)[C@@H]3C2)CC1,6.97% (active),78.7,,79.3,88.2%,80.9%,76.8,77.6%,57.6,45.4%,-35.5% (active),19.1%,51.7%,97.3%,53.2%,,
CC[C@]12C=CCN3CC[C@@]4(c5cc(NC(=O)CCC(=O)O[C@H]6CC[C@H]7[C@@H]8CC[C@H]9CC(=O)CC[C@]9(C)[C@H]8CC[C@]67C)c(OC)cc5N(C)[C@H]4[C@@](O)(C(=O)OC)[C@@H]1OC(C)=O)[C@@H]32,,104,60.7,98.6,69.6%,73.2%,75.5,72.9%,46.4,76.5%,85.6%,48.2%,47.5%,97.5%,74.2%,58.6,75.9
Sc1cccc2cccnc12,26.5%,59.6,36.3,45.5,36.9%,17.9%,71.9,24.8%,40.5,44.9%,38.7%,26.8%,11.5%,40%,25.4%,48.4,
CCCn1c2cc(OCc3cn(-c4ccc(Cl)cc4)nn3)ccc2c2ccnc(C)c21,23.3%,78,55.5,73.9,74%,59.3%,75,66.3%,52.2,101%,74.8%,73.3%,41.6%,92.7%,74.1%,87.2,
CCCCOc1nc2ccc(C)cc2cc1/C=C/C(=O)/C=C/c1ccc2c(c1)OCO2,5.04% (active),131,95.4,106,90.3%,74.6%,101,91.7%,62.7,35.8%,99.5%,37.8%,10.5%,106%,87.3%,75.9,
Cc1nccc2c3ccc(OCc4cn(-c5ccccc5)nn4)cc3n(CCCc3ccccc3)c12,31.6%,91.2,71.2,69.7,89.1%,68.6%,65.5,70.4%,78.4,87.7%,69%,51.3%,54%,102%,78%,81.3,
CCOC(=O)c1c(C)nc2c(c1N)/C(=C/c1cccs1)C(=O)N2Cc1ccccc1,-21.2% (active),119,82.3,96.6,48%,53.2%,93.2,79%,43,88.9%,58%,8.22% (active),34.9%,96%,40.5%,73.6,
O=C1NCc2ccc3c(-c4cccc(Cl)c4)c[nH]c3c21,25.8%,39.7,53.6,10.9,32.2%,-5.67% (active),31.3,6.99% (active),39,-26.2% (active),20.7%,17.5%,14.2%,,19.1%,,
